# Values joined by “and” are separate entries in the source; they are usually repeats but may differ in a detail not shown here. Equal values may be shown once. Active and inactive are the calls of the source.
# What was measured:
# [1] = E. coli DRC41 culture turbidity changes, primary screen, E. coli filamentation inducer project, strain DRC41, OD650, 48 h (AID 1152);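 also: E. coli MC1000 strain DRC41 lacking acrAB efflux pump and sulA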; conditions: E. coli DRC41 (acrAB sulA); higher = more signal, called active from +8 up or from −8 down unless noted
# [2] = small-molecule binders of probe aLefty1, primary screen, biochemical, small-molecule microarray, 635/667 nm fluorescence (AID 1153); conditions: higher = more signal; small-molecule microarray, probe aLefty1, fluorescence unless noted;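 also: score merges spot fluorescence with signal-to-noise ratio from the scanned slide images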
# [3] = PSAC antagonists in infected red cells, primary screen, cell-based, P. falciparum Indochina, OD700, 1 h (AID 1154); conditions: P. falciparum Indochina infected RBC osmotic lysis; higher = more signal, called active from +8 up or from −8 down unless noted
# [4] = PSAC antagonists in infected red cells, primary screen, cell-based, P. falciparum Indochina, OD700, 2 h (AID 1155);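 also: lysis reports solute entry through the parasite surface anion channel PSAC; channel blockers reduce lysis of infected cells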; conditions: P. falciparum Indochina infected erythrocytes, osmotic lysis OD700; higher = more signal, called active from +8 up or from −8 down unless noted
# [5] = osmotic lysis modulators in infected erythrocytes, primary screen, PSAC antagonist project, cell-based, P. falciparum Indochina, OD700, 3 h (AID 1156); conditions: higher = more signal, called active from +8 up or from −8 down unless noted
# [6] = PSAC antagonists in infected red cells, primary screen, cell-based, P. falciparum Indochina, OD700, 18 h (AID 1157); conditions: P. falciparum Indochina infected erythrocytes, osmotic lysis OD700, 18 h; higher = more signal, called active from +8 up or from −8 down unless noted
# [7] = modulators of S6 phosphorylation in cells, primary screen, cell-based, A549, cytoblot, luminescence, serum-stimulated (AID 1158); conditions: A549 phospho-S6 cytoblot, 5 h, higher = more signal;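 also: serum-stimulated A549 lung adenocarcinoma cells; signal is phosphorylated S6 detected by cytoblot immunostaining with HRP secondary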
# [8] = molecular target: NADPH oxidase 2 (Homo sapiens) (UniProt P04839); assay: NOX2-dependent H2O2 signal modulators, primary screen, NOX inhibitor project, cell-based, HEK293-NOX2, PMA-stimulated, Amplex Red fluorescence (AID 1159); conditions: 45 min; higher = more signal, called active from +8 up or from −8 down unless noted; also: test concentration not given here
# NADPH oxidase 2 (Homo sapiens), sequence (P04839 whole entry, looked up): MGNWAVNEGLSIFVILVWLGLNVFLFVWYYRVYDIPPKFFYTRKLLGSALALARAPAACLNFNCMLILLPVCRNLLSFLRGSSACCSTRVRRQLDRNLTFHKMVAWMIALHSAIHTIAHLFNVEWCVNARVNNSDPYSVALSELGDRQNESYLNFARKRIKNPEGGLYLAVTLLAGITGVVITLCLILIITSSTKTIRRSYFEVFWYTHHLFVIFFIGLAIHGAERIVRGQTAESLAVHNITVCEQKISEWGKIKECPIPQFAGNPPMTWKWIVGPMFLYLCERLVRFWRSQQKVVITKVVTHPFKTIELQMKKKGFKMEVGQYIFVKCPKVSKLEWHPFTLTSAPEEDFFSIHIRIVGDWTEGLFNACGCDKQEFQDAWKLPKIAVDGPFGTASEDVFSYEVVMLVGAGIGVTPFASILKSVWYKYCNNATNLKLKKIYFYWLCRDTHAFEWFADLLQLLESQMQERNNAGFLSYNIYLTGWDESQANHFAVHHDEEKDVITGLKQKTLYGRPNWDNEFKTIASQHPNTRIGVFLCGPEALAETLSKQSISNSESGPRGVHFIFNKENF
# [9] = molecular target: NADPH oxidase 4 (Homo sapiens) (UniProt Q9NPH5); assay: NOX4-dependent H2O2 signal modulators, primary screen, NOX inhibitor project, cell-based, HEK293-NOX4, tetracycline-induced, Amplex Red fluorescence (AID 1160); conditions: 45 min; higher = more signal, called active from +8 up or from −8 down unless noted
# NADPH oxidase 4 (Homo sapiens), sequence (Q9NPH5 whole entry, looked up): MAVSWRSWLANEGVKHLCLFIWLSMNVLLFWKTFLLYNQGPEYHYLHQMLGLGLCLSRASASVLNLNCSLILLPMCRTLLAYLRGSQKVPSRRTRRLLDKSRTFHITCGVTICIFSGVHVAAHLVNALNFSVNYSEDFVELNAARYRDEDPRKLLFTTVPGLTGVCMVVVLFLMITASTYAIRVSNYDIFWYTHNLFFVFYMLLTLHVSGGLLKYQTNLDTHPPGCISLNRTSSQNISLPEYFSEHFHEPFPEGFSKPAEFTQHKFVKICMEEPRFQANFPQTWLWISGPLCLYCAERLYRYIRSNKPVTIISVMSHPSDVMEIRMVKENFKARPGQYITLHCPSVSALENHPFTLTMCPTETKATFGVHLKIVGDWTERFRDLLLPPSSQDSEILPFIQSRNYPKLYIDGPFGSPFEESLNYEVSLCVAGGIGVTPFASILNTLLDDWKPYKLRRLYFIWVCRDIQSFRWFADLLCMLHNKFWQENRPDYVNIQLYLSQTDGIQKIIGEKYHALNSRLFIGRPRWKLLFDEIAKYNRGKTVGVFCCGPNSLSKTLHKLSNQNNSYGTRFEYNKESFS
# [10] = molecular target: NADPH oxidase 5 (Homo sapiens) (UniProt Q96PH1); assay: NOX5-dependent H2O2 signal modulators, primary screen, NOX inhibitor project, cell-based, HEK293-NOX5, Amplex Red fluorescence (AID 1161); conditions: HEK293-NOX5, ionomycin, 45 min, higher = more signal
# NADPH oxidase 5 (Homo sapiens), sequence (Q96PH1 whole entry, looked up): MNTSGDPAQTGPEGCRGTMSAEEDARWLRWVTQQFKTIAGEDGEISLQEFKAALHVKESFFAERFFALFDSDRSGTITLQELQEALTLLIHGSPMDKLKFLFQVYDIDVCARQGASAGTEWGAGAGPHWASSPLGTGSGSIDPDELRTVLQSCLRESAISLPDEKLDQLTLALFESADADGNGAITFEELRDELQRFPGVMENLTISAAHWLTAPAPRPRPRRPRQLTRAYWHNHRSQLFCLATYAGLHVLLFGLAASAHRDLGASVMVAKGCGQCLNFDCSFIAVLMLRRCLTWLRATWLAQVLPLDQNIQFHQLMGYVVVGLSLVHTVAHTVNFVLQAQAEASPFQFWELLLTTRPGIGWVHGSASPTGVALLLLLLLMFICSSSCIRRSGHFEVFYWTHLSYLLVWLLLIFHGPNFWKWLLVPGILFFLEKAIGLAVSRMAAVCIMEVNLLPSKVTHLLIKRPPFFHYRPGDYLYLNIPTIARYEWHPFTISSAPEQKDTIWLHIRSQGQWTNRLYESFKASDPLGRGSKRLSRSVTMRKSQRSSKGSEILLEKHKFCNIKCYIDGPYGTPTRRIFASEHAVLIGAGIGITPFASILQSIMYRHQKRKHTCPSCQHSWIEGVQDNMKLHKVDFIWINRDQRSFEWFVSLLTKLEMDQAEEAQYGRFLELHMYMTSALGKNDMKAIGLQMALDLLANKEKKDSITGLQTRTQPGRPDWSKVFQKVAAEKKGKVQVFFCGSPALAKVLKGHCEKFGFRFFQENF
SMILES,z-score [1],composite z-score [2],z-score [3],z-score [4],z-score [5],z-score [6],z-score [7],z-score [8],z-score [9],z-score [10]
CCCC[C@@H]1C[C@H]1[C@@H](NP(=O)(c1ccccc1)c1ccccc1)c1ccc(Cl)cc1,-1.26 (inactive),0.337,7.22 (inactive),1.78 (inactive),0.394 (inactive),0.788 (inactive),-0.554,-1.87 (inactive),-1.56 (inactive),0.453
COC(=O)[C@H]1[C@H](c2ccccc2)C(=O)[C@]2(O)c3ccccc3O[C@@]12c1ccccc1,-0.474 (inactive),-0.0523,-0.446 (inactive),-0.657 (inactive),0.126 (inactive),-0.564 (inactive),1.55,-0.181 (inactive),-1.55 (inactive),-0.324
CC1N(P(=O)(c2ccccc2)c2ccccc2)CC(O)(c2ccccc2)CC12CC2 (stereo not given),-1.36 (inactive) and -1.82 (inactive),-0.103 and 0.607,0.232 (inactive) and 0.667 (inactive),-0.0745 (inactive),0.716 (inactive) and 0.248 (inactive),0.593 (inactive) and 0.642 (inactive),-0.259 and -0.209,-0.427 (inactive) and -1.04 (inactive),-1.52 (inactive) and -0.626 (inactive),-3.13 and -2.02
CN1CCc2nc(CO)c(CO)cc2C1,0.0958 (inactive),0.0504,0.297 (inactive),0.538 (inactive),-0.508 (inactive),0.101 (inactive),-0.121,1.62 (inactive),-1.25 (inactive),-0.795
CN1CCC(c2ccc(CO)cc2)=CC1c1cccs1 (stereo not given),-0.0115 (inactive),-0.0111,5.23 (inactive),0.366 (inactive),0.377 (inactive),0.528 (inactive),-0.594,-0.822 (inactive),-1.01 (inactive),-1.21
OCc1ccc(C2=CC(c3cccs3)N(Cc3cccc(OC(F)(F)F)c3)CC2)cc1 (stereo not given),-0.915 (inactive),-0.148,3.92 (inactive),1.2 (inactive),-0.18 (inactive),0.822 (inactive),-0.0923,0.655 (inactive),-0.666 (inactive),-1.38
c1ccc(-c2cc3c(nc2-c2ccccc2)CCNC3)cc1,-0.539 (inactive),-0.101,1.39 (inactive),0.179 (inactive),0.484 (inactive),0.248 (inactive),-0.597,1.18 (inactive),0.286 (inactive),-0.433
COC(=O)[C@@]1(Cc2ccccc2)[C@H]2c3cc(C(=O)N(C)C)n(C)c3C[C@H]2CN1C(=O)c1ccccc1,-0.741 (inactive),0.113,1.24 (inactive),0.373 (inactive),0.747 (inactive),0.617 (inactive),0.553,0.294 (inactive),-0.0833 (inactive),-2.5

# Reference: PubChem BioAssay
